Results filed as inconclusive are left out. Calls of active or inactive are those of the source. The call rests on the fitted dose curve; in most records, active means well fitted inhibition curve with a large enough effect; inconclusive means small, poorly fitted or top-dose-only effect; inactive means no such curve, though single readings can be large or run the other way.
Potency means the concentration at half of the fitted maximal effect.

Rap guanine nucleotide exchange factor 4 (Homo sapiens), sequence (Q8WZA2 whole entry, looked up): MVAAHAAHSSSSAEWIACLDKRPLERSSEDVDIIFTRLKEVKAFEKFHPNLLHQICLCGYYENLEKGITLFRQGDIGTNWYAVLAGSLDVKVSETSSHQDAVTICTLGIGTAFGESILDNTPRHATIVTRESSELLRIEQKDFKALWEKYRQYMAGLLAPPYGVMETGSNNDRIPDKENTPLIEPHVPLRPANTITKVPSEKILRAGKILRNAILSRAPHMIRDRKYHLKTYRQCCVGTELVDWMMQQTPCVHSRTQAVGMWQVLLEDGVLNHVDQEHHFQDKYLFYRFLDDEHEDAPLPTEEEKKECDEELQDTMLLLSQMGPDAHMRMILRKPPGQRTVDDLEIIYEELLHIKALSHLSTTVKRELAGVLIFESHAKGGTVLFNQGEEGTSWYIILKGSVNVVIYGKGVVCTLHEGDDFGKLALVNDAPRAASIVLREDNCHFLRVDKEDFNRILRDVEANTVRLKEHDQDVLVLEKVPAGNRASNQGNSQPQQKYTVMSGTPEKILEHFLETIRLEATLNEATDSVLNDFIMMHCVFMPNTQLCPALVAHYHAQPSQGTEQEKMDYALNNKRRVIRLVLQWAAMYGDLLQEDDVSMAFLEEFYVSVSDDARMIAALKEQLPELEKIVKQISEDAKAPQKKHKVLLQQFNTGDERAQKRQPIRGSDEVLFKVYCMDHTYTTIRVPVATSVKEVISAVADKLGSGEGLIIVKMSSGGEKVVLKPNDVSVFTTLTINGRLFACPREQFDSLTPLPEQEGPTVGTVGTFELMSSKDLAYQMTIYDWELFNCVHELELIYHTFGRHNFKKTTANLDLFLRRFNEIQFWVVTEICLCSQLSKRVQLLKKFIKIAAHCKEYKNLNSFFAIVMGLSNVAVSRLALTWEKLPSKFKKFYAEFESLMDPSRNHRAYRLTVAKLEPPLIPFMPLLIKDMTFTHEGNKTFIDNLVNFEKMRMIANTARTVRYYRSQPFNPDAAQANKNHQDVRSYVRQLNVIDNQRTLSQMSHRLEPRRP
Rap guanine nucleotide exchange factor 3 (Homo sapiens), sequence (O95398 whole entry, looked up): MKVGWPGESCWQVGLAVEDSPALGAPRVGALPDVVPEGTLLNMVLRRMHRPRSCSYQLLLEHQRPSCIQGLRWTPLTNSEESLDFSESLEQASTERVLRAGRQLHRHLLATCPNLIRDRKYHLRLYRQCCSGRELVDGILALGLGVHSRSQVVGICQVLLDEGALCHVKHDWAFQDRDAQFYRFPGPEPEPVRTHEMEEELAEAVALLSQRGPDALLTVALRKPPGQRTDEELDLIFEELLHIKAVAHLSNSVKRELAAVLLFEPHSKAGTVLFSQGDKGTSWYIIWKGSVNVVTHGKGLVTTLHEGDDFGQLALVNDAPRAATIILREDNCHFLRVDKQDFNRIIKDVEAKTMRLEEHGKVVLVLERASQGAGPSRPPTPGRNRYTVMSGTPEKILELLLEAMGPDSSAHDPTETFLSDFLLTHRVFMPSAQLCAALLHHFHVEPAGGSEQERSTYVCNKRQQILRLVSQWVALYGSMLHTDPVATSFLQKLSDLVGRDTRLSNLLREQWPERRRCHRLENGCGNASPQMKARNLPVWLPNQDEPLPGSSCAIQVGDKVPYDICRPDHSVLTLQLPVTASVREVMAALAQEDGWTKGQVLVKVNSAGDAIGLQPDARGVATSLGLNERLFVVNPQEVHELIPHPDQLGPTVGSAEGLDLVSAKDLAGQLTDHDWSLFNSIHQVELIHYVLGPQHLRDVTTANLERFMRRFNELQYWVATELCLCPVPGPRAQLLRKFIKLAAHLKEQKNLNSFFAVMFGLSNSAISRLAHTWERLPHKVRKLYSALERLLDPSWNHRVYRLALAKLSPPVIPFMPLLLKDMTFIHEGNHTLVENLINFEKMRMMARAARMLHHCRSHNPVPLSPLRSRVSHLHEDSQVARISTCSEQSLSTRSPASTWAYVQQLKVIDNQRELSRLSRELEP

The target in one experiment is Rap guanine nucleotide exchange factor 3 (Homo sapiens) (UniProt O95398). Put plainly: Confirmatory qHTS for antagonist of cAMP-regulated guanine nucleotide exchange factor 3 (EPAC1) (AID 1645880). Further: nearly all actives have a fitted effect of over 55% in size.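 On activity, negative = inhibition: plate controls were DMSO only for no effect and full effect of the ATA control for full effect.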 The conditions noted are these: EPAC1 Rap1B-BODIPY-GDP exchange, fluorescence; activity, negative = inhibition: at 115 µM (top of the series). The procedure, abridged:
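Released BODIPY-GDP fluoresces less than Rap1-bound BODIPY-GDP; the signal is followed at 480/540 nm at 5-min intervals over 30 min, after 5 min at room temperature. Reactions contain 100 nM EPAC1, 250 nM RAP1B-BODIPY-GDP and 50 uM GDP; results are normalized to ATA and DMSO.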
As to `COc1ccc(C(=O)Nc2nc(-c3ccc(OC)cc3)c(-c3ccc([N+](=O)[O-])cc3)s2)cc1`, the “activity, negative = inhibition” value is -20.9% (inactive).
On the same count and under the same terms, as for `CCN1CCc2c(sc(NC(=O)Nc3ccc(Cl)c(Cl)c3)c2C(N)=O)C1`, the figure is 46.9% (inactive); as for `O=C(NCCOc1ccccc1F)c1ccccc1SCc1ccc(F)cc1`, -22.3% (inactive); as for `COc1ccc(C(=O)N(CCc2ccccc2)Cc2cccs2)c(OC)c1`, -27% (inactive).
Same read-out and setting: to `CC(=O)[C@@]1(O)Cc2c(O)c3c(c(O)c2[C@H](O[C@H]2C[C@H](N)[C@H](O)[C@H](C)O2)C1)C(=O)c1ccccc1C3=O` belongs 159% (inactive); to `Oc1ccc(N=Cc2sc3ccccc3c2Cl)cc1`, -22% (inactive).
Same read-out and setting: as for `CC(C)CC1=NN2C(=N)/C(=C\c3coc4ccccc4c3=O)C(=O)N=C2S1`, the figure is 35.8% (inactive).
Regarding `CC(=O)/C(=N\Nc1ccccc1)Sc1cccc2cccnc12`, the “activity, negative = inhibition” value was 5.06% (inactive).
Regarding `Cc1ccc(S(=O)(=O)/N=C2\C=C(NS(=O)(=O)c3ccccc3)C(=O)c3ccccc32)cc1`, the Potency was 26.9 µM (active).
For the compound `COc1ccc(-c2csc3nc(C)nc(N4CCCCC4)c23)cc1OC`, the “activity, negative = inhibition” value is -29.6% (inactive).
Same read-out and setting: to `COc1ccc2c(c1)CCC1C2=NN(/C(C)=C/C(C)=O)C1c1cccc(F)c1` (stereo not given) belongs -12.8% (inactive); to `Cc1ccc(-c2nc3ccc(C)cn3c2CC2CCCCC2)cc1`, -27.2% (inactive); to `CCOC(=O)c1cc(C)sc1NC(=O)CSC1=NCCS1`, -21.5% (inactive).
On the same count and under the same terms, as for `C=Cc1ccc(CC2(C)C(=O)Nc3ccc(-c4cccnc4)cc32)cc1` (stereo not given), the figure is -19.5% (inactive); as for `COc1ccc(C2CC(c3cccs3)=NN2c2ccc(C=O)cc2)cc1` (stereo not given), 26% (inactive).
Same read-out and setting: to `COC(=O)c1ccc(Cn2nc(-c3cc(C)ccc3C)ccc2=O)cc1` belongs -22.7% (inactive).
Regarding `COc1ccccc1C(=O)Oc1ccc2c(c1)O/C(=C\c1ccncc1)C2=O`, the “activity, negative = inhibition” value is -12.4% (inactive).
The same measure, in the same setting: as for `CC[n+]1ccc(/C=C/c2c[nH]c3ccccc23)cc1`, the figure is 1.19% (inactive).
Still for that read-out and setting: as for `O=C1CC2(CCN(S(=O)(=O)c3ccccc3F)CC2)Oc2ccccc21`, the figure is 3.5% (inactive).
Regarding `CN(C(=O)c1cc2c(cc1Br)OCO2)c1cccc2ccccc12`, the “activity, negative = inhibition” value is -15.7% (inactive).
The same measure, in the same setting: as for `CC1=CC2=NC(=O)/C(=C/c3coc4ccccc4c3=O)C(=N)N2O1`, the figure is 2.02% (inactive).
The same measure, in the same setting: to `COc1ccccc1N1CCN(C(=O)c2ccc(S(=O)(=O)N3CCCC3)cc2)CC1` belongs -15.7% (inactive).
On the same count and under the same terms, as for `O=S(=O)(c1ccc(Cl)c2ccccc12)N1CCCC1`, the figure is -16.3% (inactive); as for `COc1ccc(-c2nn(-c3ccccc3)cc2/C=C2/SC(=S)N(CCC(=O)O)C2=O)cc1`, 9.36% (inactive).
With `N#Cc1cc(Br)ccc1N=C1CCCN1c1ccccc1`, the “activity, negative = inhibition” value is -16.5% (inactive).
Same read-out and setting: to `COC(=O)c1sc(S(=O)(=O)N2CCCCC2C)c(C(=O)OC)c1C` (stereo not given) belongs -35% (inactive); to `CC1CC1c1ccc(/C=C(\C#N)C(=O)Nc2cc(Cl)ccc2Cl)o1` (stereo not given), -15.7% (inactive); to `CCN1CCN(c2ccc(S(=O)(=O)N3CCCCC3)cc2NC(=O)c2cccc(OC(F)F)c2)CC1`, -19.2% (inactive).
As to `N=C(N)c1ccc(N=Nc2c(O)ccc3c2[nH]c2ccccc23)cc1`, the Potency was 56.2 µM (active).
Take `CCCCn1c(=O)[nH]c2nc3cc(N)ccc3nc2c1=O`: the “activity, negative = inhibition” value was 64.6% (inactive).
The same measure, in the same setting: as for `CCN(CC)c1ccc(/C=C/C(=O)c2ccc(Br)cc2)cc1`, the figure is 286% (inactive).
In the case of `Cc1cccc(N2CCN(S(=O)(=O)c3ccc4c(c3)CCN4C(=O)CCC(=O)O)CC2C)c1` (stereo not given), the Potency was 47.8 µM (active).
Turning to `CCN1C(=O)C(=CC=CN(C)c2ccccc2)SC1=S`, the “activity, negative = inhibition” value was 40.4% (inactive).
`O=C1C=C(c2c(O)ccc3ccccc23)c2ccccc2C1=O`: the Potency is 67.5 µM (active).
Take `COc1ccccc1N1N=C(C(=O)c2ccccc2)C2C(=O)N(c3ccc(Br)cc3)C(=O)C21` (stereo not given): the “activity, negative = inhibition” value is 27.3% (inactive).
Take `O=C(NC1CCCC1)c1cccc2c1C(=O)c1ccc(N3CCCCC3)cc1S2(=O)=O`: the “activity, negative = inhibition” value is 6.8% (inactive).
On the same count and under the same terms, to `COc1cccc(/C(O)=C/c2nc3ccc(C(=O)NCCc4cccc(C)c4)cc3[nH]c2=O)c1` belongs -2.3% (inactive).
Consider `Brc1ccc(CSc2nccn2-c2ccccc2)cc1`, for which the “activity, negative = inhibition” value is -19.3% (inactive).
On to `N#C/C(=C\c1ccc(Sc2ccc(Cl)cc2)o1)c1nc2ccccc2[nH]1`, for which the “activity, negative = inhibition” value is -22% (inactive).
Still for that read-out and setting: as for `COc1ccc(NC(=O)NS(=O)(=O)c2ccc(C)cc2)cn1`, the figure is 12.2% (inactive).

Another experiment addresses Rap guanine nucleotide exchange factor 4 (Homo sapiens) (UniProt Q8WZA2). Put plainly: Confirmatory qHTS for antagonist of cAMP-regulated guanine nucleotide exchange factor 4 (EPAC2) (AID 1645885). Further: nearly all actives have a fitted effect of over 25% in size. On activity change, negative = inhibition: on the % scale 0 is the no-effect control and ±100 the full control effect. The settings on record: EPAC2 Rap1B-BODIPY-GDP exchange fluorescence, biochemical; series mostly up to 12.7 µM; activity change, negative = inhibition: at the top concentration.
With `COc1ccc(C(=O)Nc2nc(-c3ccc(OC)cc3)c(-c3ccc([N+](=O)[O-])cc3)s2)cc1`, the “activity change, negative = inhibition” value is 1.8% [at 114 µM] (inactive).
As for `CCN1CCc2c(sc(NC(=O)Nc3ccc(Cl)c(Cl)c3)c2C(N)=O)C1`, the Potency was 84.9 µM (active).
On the same count and under the same terms, as for `O=C(NCCOc1ccccc1F)c1ccccc1SCc1ccc(F)cc1`, the figure is 10.7 µM (active).
Turning to `COc1ccc(C(=O)N(CCc2ccccc2)Cc2cccs2)c(OC)c1`, the result was inactive.
Consider `CC(=O)[C@@]1(O)Cc2c(O)c3c(c(O)c2[C@H](O[C@H]2C[C@H](N)[C@H](O)[C@H](C)O2)C1)C(=O)c1ccccc1C3=O`, for which the “activity change, negative = inhibition” value is 21.8% (inactive).
The same measure, in the same setting: to `Oc1ccc(N=Cc2sc3ccccc3c2Cl)cc1` belongs -13.1% [at 114 µM] (inactive); to `CC(C)CC1=NN2C(=N)/C(=C\c3coc4ccccc4c3=O)C(=O)N=C2S1`, 51.7% (inactive).
As for `CC(=O)/C(=N\Nc1ccccc1)Sc1cccc2cccnc12`, the Potency is 84.9 µM (active).
The same measure, in the same setting: as for `Cc1ccc(S(=O)(=O)/N=C2\C=C(NS(=O)(=O)c3ccccc3)C(=O)c3ccccc32)cc1`, the figure is 16.9 µM (active).
With `COc1ccc(-c2csc3nc(C)nc(N4CCCCC4)c23)cc1OC`, the “activity change, negative = inhibition” value was 61.7% [at 114 µM] (inactive).
With `COc1ccc2c(c1)CCC1C2=NN(/C(C)=C/C(C)=O)C1c1cccc(F)c1` (stereo not given), the Potency is 84.9 µM (active).
Regarding `Cc1ccc(-c2nc3ccc(C)cn3c2CC2CCCCC2)cc1`, the “activity change, negative = inhibition” value was -19.9% [at 114 µM] (inactive).
Still for that read-out and setting: to `CCOC(=O)c1cc(C)sc1NC(=O)CSC1=NCCS1` belongs 54.9% [at 114 µM] (inactive).
In the case of `C=Cc1ccc(CC2(C)C(=O)Nc3ccc(-c4cccnc4)cc32)cc1` (stereo not given), the “outcome” value was “inactive; activator; fitted 11.9955 uM”.
Consider `COc1ccc(C2CC(c3cccs3)=NN2c2ccc(C=O)cc2)cc1` (stereo not given), for which the “activity change, negative = inhibition” value was 25% [at 114 µM] (inactive).
Regarding `COC(=O)c1ccc(Cn2nc(-c3cc(C)ccc3C)ccc2=O)cc1`, the outcome was inactive.
With `COc1ccccc1C(=O)Oc1ccc2c(c1)O/C(=C\c1ccncc1)C2=O`, the Potency is 84.9 µM (active).
Turning to `CC[n+]1ccc(/C=C/c2c[nH]c3ccccc23)cc1`, the “activity change, negative = inhibition” value was 18.9% [at 114 µM] (inactive).
Same read-out and setting: to `O=C1CC2(CCN(S(=O)(=O)c3ccccc3F)CC2)Oc2ccccc21` belongs 28.4% [at 114 µM] (inactive); to `CN(C(=O)c1cc2c(cc1Br)OCO2)c1cccc2ccccc12`, 41% [at 114 µM] (inactive).
Take `CC1=CC2=NC(=O)/C(=C/c3coc4ccccc4c3=O)C(=N)N2O1`: the Potency was 75.7 µM (active).
`COc1ccccc1N1CCN(C(=O)c2ccc(S(=O)(=O)N3CCCC3)cc2)CC1`: the “activity change, negative = inhibition” value is -14.5% [at 114 µM] (inactive).
The same measure, in the same setting: to `O=S(=O)(c1ccc(Cl)c2ccccc12)N1CCCC1` belongs 49.7% [at 114 µM] (inactive); to `COc1ccc(-c2nn(-c3ccccc3)cc2/C=C2/SC(=S)N(CCC(=O)O)C2=O)cc1`, -6.76% [at 114 µM] (inactive).
As to `N#Cc1cc(Br)ccc1N=C1CCCN1c1ccccc1`, the Potency was 3.01 µM (active).
Consider `COC(=O)c1sc(S(=O)(=O)N2CCCCC2C)c(C(=O)OC)c1C` (stereo not given), for which the Potency is 53.6 µM (active).
For `CC1CC1c1ccc(/C=C(\C#N)C(=O)Nc2cc(Cl)ccc2Cl)o1` (stereo not given), the “activity change, negative = inhibition” value is -16.5% [at 114 µM] (inactive).
With `CCN1CCN(c2ccc(S(=O)(=O)N3CCCCC3)cc2NC(=O)c2cccc(OC(F)F)c2)CC1`, the “activity change, negative = inhibition” value is -4.95% [at 114 µM] (inactive).
On the same count and under the same terms, to `N=C(N)c1ccc(N=Nc2c(O)ccc3c2[nH]c2ccccc23)cc1` belongs -22.5% (inactive); to `CCCCn1c(=O)[nH]c2nc3cc(N)ccc3nc2c1=O`, 26.1% (inactive); to `CCN(CC)c1ccc(/C=C/C(=O)c2ccc(Br)cc2)cc1`, 20.6% (inactive).
The same measure, in the same setting: as for `Cc1cccc(N2CCN(S(=O)(=O)c3ccc4c(c3)CCN4C(=O)CCC(=O)O)CC2C)c1` (stereo not given), the figure is -24.3% [at 114 µM] (inactive); as for `CCN1C(=O)C(=CC=CN(C)c2ccccc2)SC1=S`, 6.25% (inactive).
Consider `O=C1C=C(c2c(O)ccc3ccccc23)c2ccccc2C1=O`, for which the Potency was 47.8 µM (active).
Turning to `COc1ccccc1N1N=C(C(=O)c2ccccc2)C2C(=O)N(c3ccc(Br)cc3)C(=O)C21` (stereo not given), the “activity change, negative = inhibition” value is 6.18% [at 114 µM] (inactive).
Same read-out and setting: as for `O=C(NC1CCCC1)c1cccc2c1C(=O)c1ccc(N3CCCCC3)cc1S2(=O)=O`, the figure is 12.4% [at 114 µM] (inactive).
Still for that read-out and setting: as for `COc1cccc(/C(O)=C/c2nc3ccc(C(=O)NCCc4cccc(C)c4)cc3[nH]c2=O)c1`, the figure is 13.8% [at 114 µM] (inactive).
As to `Brc1ccc(CSc2nccn2-c2ccccc2)cc1`, the “activity change, negative = inhibition” value is 16.4% [at 114 µM] (inactive).
Still for that read-out and setting: to `N#C/C(=C\c1ccc(Sc2ccc(Cl)cc2)o1)c1nc2ccccc2[nH]1` belongs -9.7% [at 114 µM] (inactive).
In the case of `COc1ccc(NC(=O)NS(=O)(=O)c2ccc(C)cc2)cn1`, the “activity change, negative = inhibition” value is 27.3% [at 114 µM] (inactive).

Values taken from PubChem BioAssay (NCATS).
